# PubChem BioAssay (NCATS)
# Where “and” joins values, the source holds several entries; their conditions need not be identical. Identical values can stand only once. A number with no mark means an inactive call. Records with an inconclusive call do not appear. Where a call stands in place of a potency, no number is given. Calls of active or inactive are those of the source. Unless noted, calls come from the whole dose curve; as a rule, active = well fitted curve in the direction sought with a large enough effect; inconclusive = small, poorly fitted or top-dose-only effect, or another doubt; inactive = no such curve, though single readings can be large; an effect the other way counts as inactive or inconclusive.
# Columns and labels:
# [1] = Cell Viability - HepG2 (AID 433; calls by dose curve;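 note: potency is the fitted concentration of half-maximal effect; cells exposed to compound for 40 hours; potency for ATP loss meaning cytotoxicity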); settings: qHTS
# Method in brief: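 ATP luminescence (CellTiter-Glo) after 40 h compound exposure, 37 °C, HepG2, 1500 cells/well, complete medium. Normalized: DMSO = basal, 100 uM tamoxifen = 100% inhibition. AC50 via standard Hill equation.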
# [2] = Cell Viability - HUV-EC-C (AID 542); settings: HUV-EC-C endothelial cell viability, qHTS; series mostly up to 92.2 µM;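 note: cells exposed to compound for 40 hours; nearly all actives have a fitted effect of over 35% in size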
# Method in brief: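 Decrease in cellular ATP, quantified by luciferase luminescence, reflects toxicity in normal human vascular endothelial HUV-EC-C cells given compound for 40 hr in complete culture medium. Values are AC50s from concentration-response curves.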
# [3] = Cellular Toxicity (caspase-3) HUV-EC-C (AID 656); settings: HUV-EC-C cells, caspase-3 activation (apoptosis), vehicle = 0, 100 µM tamoxifen = 100%; series mostly up to 92.2 µM
# Method in brief: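 Luminescent caspase-3/7 activation (aminoluciferin substrate cleavage) in HUV-EC-C cells after 16 hr compound exposure, 37°C. Signal normalized to DMSO basal and 100 uM tamoxifen as 100%; AC50 from concentration-response fitted with the Hill equation.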
# [4] = Cellular Toxicity (caspase-3) H-4-II-E (AID 663); settings: H-4-II-E rat hepatoma; Potency: caspase-3 activation; series mostly up to 92.2 µM;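 note: cells exposed to compound for 16 hr before readout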
# Method in brief: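 Luminescence from caspase-cleaved aminoluciferin substrate, read 20 min after reagent addition, reports caspase 3/7 activation in rat H-4-II-E cells after 16 hr compound exposure. Normalized to DMSO (basal) and 100 uM tamoxifen (100%); AC50 from Hill fits.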
# [5] = Cellular Toxicity (caspase-3) NIH 3T3 (AID 666); settings: NIH 3T3 caspase-3 activation, apoptosis/toxicity; series mostly up to 92.2 µM; note: potency is the fitted concentration of half-maximal effect
# Method in brief: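 Concentration-response qHTS in NIH 3T3 mouse fibroblasts scores caspase-3/7 activation as rising luminescence after 16 hr compound exposure. Signals are scaled between DMSO-only and 100 uM tamoxifen.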
# [6] = Cellular Toxicity (caspase-3) Renal Proximal Tubule (AID 667); settings: renal proximal tubule cells; series mostly up to 91.7 µM;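 note: cells exposed to compound for 16 hours at 37 °C before detection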
# Method in brief: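 Luminescent caspase 3/7 signal from peptide-aminoluciferin cleavage measures apoptosis in freshly isolated rat kidney proximal tubule cells after 16 h compound exposure. Concentration-response data are normalized to DMSO and 10 uM staurosporine, and AC50 values come from Hill equation fits.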
# [7] = Cell Viability - LYMP2-001 (AID 921); settings: LYMP2-001 lymphoblastoid cell viability; series mostly up to 92.2 µM; note: nearly all actives have a fitted effect of over 70% in size
# Method in brief: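 CellTiter-Glo luminescence (intracellular ATP) after 24 hr compound exposure at 37 C, 2500 lymphoblastoid cells/well in complete medium. AC50 fitted with standard Hill equation; tetraoctylammonium bromide positive control.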
# [8] = MultiTox-Fluor Cytotoxicity Assay - LYMP1-001 - Dead Cells (AID 946); settings: LYMP1-001 lymphoblastoid cells, dead-cell protease fluorescence; series mostly up to 92.2 µM
# Method in brief: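 Seed 2500 LYMP1-001 cells/well, incubate 5 hr at 37 C; add compound, 16 hr at 37 C; add MultiTox-Fluor reagent, 60 min RT; read dead-cell fluorescence Ex/Em=485/520. Normalize to DMSO and 15 uM tetraoctylammonium bromide.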
# [9] = MultiTox-Fluor Cytotoxicity Assay - LYMP1-002 - Live Cells (AID 955); settings: LYMP1-002 lymphoblastoid live-cell protease fluorescence viability; series mostly up to 46.1 µM;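 note: cells exposed to compound for 16 hours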
# Method in brief: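 Cytotoxicity in the human lymphoblastoid line LYMP1-002 is measured as loss of live-cell protease activity after 16 h treatment in complete culture medium. AC50 is derived from Hill-equation fits of qHTS concentration-response data.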
# [10] = Cell Viability - LYMP1-003 - Assay at 40 hr (AID 964); settings: LYMP1-003 lymphoblastoid viability; series mostly up to 92.2 µM; note: nearly all actives have a fitted effect of over 60% in size; note: potency is the fitted concentration of half-maximal effect
# Method in brief: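 This qHTS cytotoxicity screen treats human lymphoblastoid cells (LYMP1-003) with compounds for 40 hr and quantifies cellular ATP via luciferase luminescence.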
# [11] = Cell Viability - LYMP2-003 (AID 965); settings: LYMP2-003 lymphoblastoid cell viability; series mostly up to 92.2 µM;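 note: cells exposed to compounds for 24 h before reading; nearly all actives have a fitted effect of over 50% in size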; note: potency is the fitted concentration of half-maximal effect
# Method in brief: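 CellTiter-Glo luminescence (cellular ATP) after 24 h compound exposure at 37 C in complete medium; 2500 cells/well, 5 h settling beforehand. Concentration-response fitted to standard Hill equation for AC50. Tetraoctylammonium bromide served as positive control.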
# [12] = Cell Viability - LYMP2-015 (AID 971); settings: LYMP2-015 lymphoblastoid cell viability; series mostly up to 92.2 µM; note: nearly all actives have a fitted effect of over 55% in size; note: potency is the fitted concentration of half-maximal effect
# Method in brief: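 Acute toxicity was scored as a concentration-dependent drop in intracellular ATP in lymphoblastoid cells after 24 hr compound exposure in complete medium. Detection used CellTiter-Glo luciferase luminescence.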
# [13] = Cell Viability - LYMP2-023 (AID 975); settings: LYMP2-023 lymphoblastoid cell viability; series mostly up to 92.2 µM;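 note: cells exposed to compound for 24 hours at 37 °C; nearly all actives have a fitted effect of over 55% in size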; note: potency is the fitted concentration of half-maximal effect
# Method in brief: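 Concentration-dependent drop in intracellular ATP measures acute cytotoxicity in a human lymphoblastoid line treated for 24 hours in complete culture medium. AC50 values are taken from Hill-equation fits of qHTS data.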
# [14] = Cell Viability - LYMP2-006 (AID 978); settings: LYMP2-006 lymphoblastoid cell viability, qHTS; series mostly up to 92.2 µM;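 note: cells exposed to compound for 24 hours; nearly all actives have a fitted effect of over 60% in size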; note: potency is the fitted concentration of half-maximal effect
# Method in brief: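 qHTS, 1536-well; 2500 cells/well, 5 hr 37 C; cpd 24 hr 37 C; CellTiter-Glo 30 min RT; luminescence. Tetraoctylammonium bromide pos. ctrl. AC50 via Hill eqn.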
# [15] = Cell Viability - LYMP2-012 (AID 982); settings: LYMP2-012 lymphoblastoid cell viability qHTS; series mostly up to 92.2 µM;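 note: cellular ATP by luciferase luminescence where a drop means cytotoxicity; cells exposed to compound for one day before reading; nearly all actives have a fitted effect of over 55% in size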
# [16] = Cell Viability - LYMP2-026 (AID 989); settings: LYMP2-026 lymphoblastoid cell viability, qHTS; series mostly up to 92.2 µM; note: nearly all actives have a fitted effect of over 50% in size; note: potency is the fitted concentration of half-maximal effect
# Method in brief: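 Concentration-dependent loss of intracellular ATP in human lymphoblastoid cells after 24 hr at 37 C, quantified by luciferase luminescence. AC50 derived from standard Hill equation.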
# [17] = qHTS assay for small molecule disruptors of the mitochondrial membrane potential - 5 hr assay (AID 651755; calls by dose curve; note: nearly all actives have a fitted effect of over 40% in size); settings: JC-1-type ratio dye; series mostly up to 92.2 µM
# Method in brief: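 HepG2 cells, attached overnight at 37C, were exposed to compound or DMSO for 5 hr at 37C, 5% CO2. Mito-MPS dye was then added for 30 min, and fluorescence read at 490/535 nm (monomers) and 540/590 nm (aggregates).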
# [18] = molecular target: Nuclear receptor subfamily 1 group I member 2 (Rattus norvegicus) (UniProt Q9R1A7); assay: qHTS assay for small molecule activators of the rat pregnane X receptor (rPXR) signaling pathway (AID 651751; call rule not given here); settings: rPXR reporter cells, luciferase (One-Glo), 24 h
# [19] = qHTS assay for small molecule activators of the human pregnane X receptor (PXR) signaling pathway (AID 720659; call rule not given here); settings: DPX-2 HepG2 CYP3A4-luciferase, 24 h; series mostly up to 92.3 µM
# [20] = molecular target: Vitamin D3 receptor (Homo sapiens) (UniProt P11473); assay: qHTS assay for small molecule agonists of vitamin D receptor signaling (AID 588543; calls by dose curve); settings: HEK293T VDR-UAS-bla, beta-lactamase ratio, 16 h; series mostly up to 76.8 µM
# Method in brief: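 β-lactamase reporter, VDR-UAS-bla HEK293T, agonist mode. Cells plated 5 h at 37 °C, compound titration 16 h at 37 °C, CCF4 dye 2 h RT, ratio 460/530 nm. Hill fit → EC50, efficacy vs 50 nM 1α,25-(OH)2D3.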
# Sequence of Nuclear receptor subfamily 1 group I member 2 (Rattus norvegicus) (Q9R1A7 whole entry, looked up): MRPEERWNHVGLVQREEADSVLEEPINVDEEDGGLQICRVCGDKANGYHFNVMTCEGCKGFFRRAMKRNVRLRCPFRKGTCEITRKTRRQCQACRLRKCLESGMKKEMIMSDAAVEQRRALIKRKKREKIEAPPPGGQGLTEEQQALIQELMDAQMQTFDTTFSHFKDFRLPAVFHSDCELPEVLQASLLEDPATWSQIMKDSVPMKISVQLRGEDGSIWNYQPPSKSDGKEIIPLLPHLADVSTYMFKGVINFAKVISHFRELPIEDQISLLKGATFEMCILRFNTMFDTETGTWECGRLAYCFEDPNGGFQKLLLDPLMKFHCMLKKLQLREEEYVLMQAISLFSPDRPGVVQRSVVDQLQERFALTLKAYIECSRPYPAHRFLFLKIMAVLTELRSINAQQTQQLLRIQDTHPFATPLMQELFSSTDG
# Sequence of Vitamin D3 receptor (Homo sapiens) (P11473 whole entry, looked up): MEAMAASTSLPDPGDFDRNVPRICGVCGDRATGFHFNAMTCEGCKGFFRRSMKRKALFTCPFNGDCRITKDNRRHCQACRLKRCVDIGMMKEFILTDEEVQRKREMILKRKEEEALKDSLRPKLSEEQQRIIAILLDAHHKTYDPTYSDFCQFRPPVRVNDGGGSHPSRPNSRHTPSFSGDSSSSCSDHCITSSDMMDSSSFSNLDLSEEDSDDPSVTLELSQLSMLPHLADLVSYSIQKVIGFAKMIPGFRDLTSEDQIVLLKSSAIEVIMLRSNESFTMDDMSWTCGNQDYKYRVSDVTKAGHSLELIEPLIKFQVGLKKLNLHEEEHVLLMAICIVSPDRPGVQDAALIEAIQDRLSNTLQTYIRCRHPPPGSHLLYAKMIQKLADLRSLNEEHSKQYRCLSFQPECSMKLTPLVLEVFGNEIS
SMILES,Potency [1],Potency [2],outcome [3],Potency [4],Potency [5],outcome [6],Potency [7],outcome [8],outcome [9],Potency [10],Potency [11],Potency [12],Potency [13],Potency [14],Potency [15],Potency [16],Potency [17],max response [18],outcome [19],outcome [20]
N#CC(Cl)(Cl)Cl,> 92 µM,inactive,inactive,inactive,inactive,inactive,inactive,inactive,inactive,inactive,inactive,inactive,inactive,inactive,inactive,inactive,inactive,3.31%,inactive,
c1ccc(NNc2ccccc2)cc1,> 92 µM,inactive,inactive,inactive,,inactive,inactive,inactive,inactive,inactive,inactive,inactive,inactive,,inactive,inactive,inactive,12.1% and 2.7%,inactive,inactive
Nc1ccc([N+](=O)[O-])cc1N,> 92 µM,inactive,inactive,,inactive,inactive,inactive,inactive,inactive,,inactive,inactive,inactive,inactive,inactive,inactive,inactive,-5.6% and -2.56%,,inactive
CN(C)C(=O)Nc1ccc(Cl)cc1,> 92 µM,inactive,inactive,inactive,inactive,inactive,,inactive,inactive,inactive,inactive,inactive,inactive,inactive,inactive,inactive,inactive,6.29% and 10.4%,inactive,inactive
O=[N+]([O-])c1cc(Cl)c(Cl)c(Cl)c1,> 92 µM,inactive,inactive,,25.1 µM (active),inactive,inactive,inactive,inactive,inactive,inactive,inactive,inactive,inactive,inactive,inactive,inactive,-3.17%,inactive,inactive
O=[N+]([O-])c1ccccc1O,> 92 µM,,inactive,inactive,,inactive,inactive,inactive,,inactive,inactive,inactive,inactive,inactive,,inactive,inactive,0.314%,inactive,
COC(C)(C)C,> 92 µM,inactive,inactive,,inactive,inactive,inactive,inactive,,inactive,,inactive,inactive,inactive,inactive,inactive,inactive,3.77%,inactive,inactive
O=Cc1ccc(Cl)cc1Cl,,inactive,inactive,,inactive,,,,inactive,,,inactive,inactive,inactive,inactive,inactive,inactive,2.77%,inactive,inactive
Oc1cccc(Cl)c1,> 92 µM,inactive,inactive,inactive,inactive,inactive,inactive,,inactive,inactive,inactive,inactive,,inactive,inactive,inactive,inactive,1.59%,inactive,inactive
O=C(O)C(Br)CBr (centres undefined),> 92 µM,,inactive,inactive,inactive,inactive,,inactive,inactive,inactive,,inactive,inactive,inactive,inactive,inactive,inactive,-3.61%,inactive,
CN1CSC(=S)N(C)C1,> 92 µM,inactive,inactive,,,inactive,,inactive,,39.8 µM (active),31.6 µM (active),31.6 µM (active),39.8 µM (active),39.8 µM (active),,39.8 µM (active),inactive,-10.5% and -8.21%,,inactive
Nc1ccc(Cc2ccc(N)c(Cl)c2)cc1Cl,> 92 µM,,inactive,inactive,,inactive,inactive,inactive,inactive,inactive,inactive,inactive,inactive,inactive,inactive,inactive,inactive,,,inactive
Oc1c(Cl)c(Cl)cc(Cl)c1Cl,> 92 µM,inactive,inactive,inactive,inactive,inactive,inactive,inactive,inactive,inactive,,inactive,inactive,inactive,,inactive,,-8.76%,inactive,
ClCCCCl,> 92 µM,inactive,inactive,inactive,inactive,inactive,inactive,,,inactive,inactive,inactive,inactive,inactive,inactive,inactive,inactive,-3.7%,inactive,inactive
O=[N+]([O-])c1c(Cl)c(Cl)c(Cl)c(Cl)c1Cl,> 92 µM,inactive,,inactive,31.6 µM (active),,,,inactive,inactive,inactive,inactive,inactive,inactive,inactive,inactive,inactive,-3.78% and 1.81%,inactive,inactive
Nc1ccc2ccccc2c1,> 92 µM,,inactive,inactive,inactive,inactive,inactive,inactive,inactive,inactive,inactive,inactive,inactive,inactive,inactive,inactive,inactive,,inactive,inactive
